The values below come from PubChem BioAssay (NCATS).

Records with an inconclusive call do not appear. Unmarked numbers belong to inactive results. Active and inactive are the calls of the source. The call rests on the fitted dose curve; in most records, active means well fitted cell-killing curve with a large enough effect; inconclusive means small, poorly fitted or top-dose-only effect, or effect the other way; inactive means no such curve, though single readings can be large or run the other way.
Potency means the concentration at half of the fitted maximal effect.

The nature of the assay: Quantitative High-Throughput drug screen in 47 multiple myeloma cell lines against the NCATS MIPE library collection: XG6_PLB cell viability assay (AID 1919865). Further: nearly all actives have a fitted effect of over 40% in size. As to conditions: XG6 myeloma viability, CellTiter-Glo ATP luminescence, 48 h; series mostly up to 45.8 µM; viability (% of control): at the top concentration. An excerpt:
PI: Beverly A. Mock Ph.D.
Laboratory of Cancer Biology and Genetics,
Center for Cancer Research, National Cancer Institute,
National Institute of Health, Bethesda, Maryland
Drug resistance and disease progression are common in multiple myeloma (MM) patients, underscoring the need for new therapeutic combinations. […] We hypothesized that effective combinations would reduce MYC expression and enhance p16 activity. […] These preclinical data identify potentially useful drug combinations for evaluation in drug-resistant MM and reveal potential mechanisms of combined drug sensitivity.
Described herein is the primary MIPE qHTS used to cherrypick compounds. Validated compounds were then further tested for potential synergistic activiy.
[1] Peat TJ, Gaikwad SM, Dubois W, Gyabaah-Kessie N, Zhang S, Gorjifard S, Phyo Z, Andres M, Hughitt VK, Simpson RM, Miller MA, Girvin AT, Taylor A, Williams D, D'Antonio N, Zhang Y, Rajagopalan A, Flietner E, Wilson K, Zhang X, Shinn P, Klumpp-Thomas C, McKnight C, Itkin Z, Chen L, Kazandijian D, Zhang J, Michalowski AM, Simmons JK, Keats J, Thomas CJ, Mock BA. Drug combinations identified by high-throughput screening promote cell cycle transition and upregulate Smad pathways in myeloma. Cancer Lett. 2023 Aug 1;568:216284. doi: 10.1016/j.canlet.2023.216284. Epub 2023 Jun 24. PMID: 37356470; PMCID: PMC10408729.
SEQUENCE No. (e.g., 1, 2, 3, etc.); […] (e.g., Cells, Incubation, Reagent, etc.); VALUE and DESCRIPTION.
1; Cells; 5 uL; white, solid bottom 1536-well Greiner assay plate.
2; Compounds; 23 nL; Kalypsis pin tool (Wako USA) equipped with a 1536-well pin head to transfer to the assay plates.
3; Incubation; 48 hours; 37C incubation.
4; Reagent;5uL; CellTiter Glo (Promega).
5; Detector; 425V; Luminescence; Viewlux PerkinElmer.
NOTES (numbers refer to Sequence numbers above)
1. The cell-based screening methods employed in this study were like those previously published. Briefly, the corresponding myeloma cell lines were screened in 1,536-well plates with 500 cells, 5-uL per well for inhibition of cell viability (assessed by measuring ATP levels with CellTiterGlo).
2. NCATS MIPE 4.0 library of approved and investigational drugs were added using the Kalypsis pin tool. Wells treated with DMSO only for 100% viability and media only for 0% viability were used as controls.
3. The assay plates were covered and incubated for 48 hours in a 37C, 5% CO2 incubator with controlled humidity.
4. After 48 hours, CellTilter-GloTM luminescent substrate mix (Promega) reagent was added to the assay plate and plates we incubated for 5 min at room temperature.
5. Signal was measured as median relative luminescence units on a ViewLux (PerkinElmer) multiplate reader.
[1] Heske CM, Davis MI, Baumgart JT, Wilson K, Gormally MV, Chen L, Zhang X, Ceribelli M, Duveau DY, Guha R, Ferrer M, Arnaldez FI, Ji J, Tran HL, Zhang Y, Mendoza A, Helman LJ, Thomas CJ. Matrix Screen Identifies Synergistic Combination of PARP Inhibitors and Nicotinamide Phosphoribosyltransferase (NAMPT) Inhibitors in Ewing Sarcoma. Clin Cancer Res. 2017 Dec 1;23(23):7301-7311. doi: 10.1158/1078-0432.CCR-17-1121. Epub 2017 Sep 12. PMID: 28899971; PMCID: PMC6636827.
(In general: ATP-based viability assays read luminescence as a measure of living cells.)
In the case of `CO[C@H]1CCC(O[C@H]2C[C@H]([C@]3(C)CC[C@]4(C[C@H](O)[C@@H](C)[C@@H]([C@@H](C)C=C(C)C(=O)[C@H](C)C[C@H](C)C(=O)O)O4)O3)O[C@]3(O[C@@H]([C@H]4O[C@@](O)(CO)[C@H](C)C[C@H]4C)C[C@H]3C)[C@H]2C)O[C@H]1C` (stereo not given in full), the Potency is 0.418 µM (active).
Regarding `CCN(CC)C(=O)c1ccc(C2=CC3(CCNCC3)Oc3cccc(O)c32)cc1`, the “viability (% of control)” value was 109%.
Still for that read-out and setting: then `C[C@H]([C@H](O)CCC(C)(C)O)[C@H]1CC[C@@]2(O)C3=CC(=O)[C@@H]4C[C@@H](O)[C@@H](O)C[C@]4(C)[C@@H]3CC[C@]12C`, with 97.8%.
Turning to `CC1(N2CCC(n3c([C@@H]4CCCNC4)nc4ccccc43)CC2)CCCCCCC1`, the Potency is 9.35 µM (active).
Still for that read-out and setting: as for `Cc1c(N)nc([C@H](CC(N)=O)NC[C@@H](N)C(N)=O)nc1C(=O)N[C@H](C(=O)N[C@@H](C)[C@H](O)[C@@H](C)C(=O)N[C@@H](C(=O)NCCc1nc(-c2nc(C(=O)NCCC[S+](C)C)cs2)cs1)[C@@H](C)O)C(O[C@H]1O[C@H](CO)[C@H](O)[C@@H](O)[C@@H]1O[C@H]1O[C@H](CO)[C@@H](O)[C@H](OC(N)=O)[C@H]1O)c1cnc[nH]1` (stereo not given in full), the figure is 0.59 µM (active); as for `CN1[C@H]2CC(O)C[C@H]1[C@H]1O[C@H]12` (stereo not given in full), 7.43 µM (active).
With `COc1cc2cc(c1Cl)N(C)C(=O)C[C@H](OC(=O)C(C)C)[C@]1(C)O[C@H]1[C@H](C)[C@@H]1C[C@@](O)(NC(=O)O1)[C@H](OC)C=CC=C(C)C2`, the “viability (% of control)” value was 19.6%.
Same read-out and setting: then `Clc1ccccc1C(c1ccccc1)(c1ccccc1)n1cccn1`, with 132%; and `O=C(O)CNC(=O)c1c(O)c2ccccc2n(Cc2ccccc2)c1=O`, with 99.3%.
Still for that read-out and setting: as for `C[C@]12CCC(=O)C(O)=C1CC[C@@H]1[C@H]3CCC(=O)[C@@]3(C)CC[C@@H]12`, the figure is 91.9%.
In the case of `O=C(Oc1ccc([N+](=O)[O-])cc1)N1CCN(Cc2cccc(Oc3ccccc3)c2)CC1`, the Potency was 23.5 µM (active).
Still for that read-out and setting: then `CC[C@@]1(O)C(=O)OCc2c1cc1n(c2=O)Cc2cc3ccccc3nc2-1`, with 0.0148 µM (active); and `C[C@@H]1CC[C@@]2(OC1)O[C@H]1C[C@H]3[C@@H]4CC=C5C[C@@H](O[C@@H]6O[C@H](CO)[C@@H](O[C@@H]7O[C@@H](C)[C@H](O)[C@@H](O)[C@@H]7O)[C@H](O)[C@@H]6O[C@@H]6O[C@@H](C)[C@H](O)[C@@H](O)[C@@H]6O)CC[C@]5(C)[C@@H]4CC[C@]3(C)[C@@H]1[C@H]2C`, with 3.72 µM (active).
Still for that read-out and setting: as for `O=C(N[C@H]1CN2CCC1CC2)c1ccc(Cl)cc1`, the figure is 8.33 µM (active).
Take `CC(C)N(CCNC(=O)CN1CCCC1=O)C(C)C`: the “viability (% of control)” value is 113%.
Still for that read-out and setting: as for `CC1=NN=C(c2ccc(N)cc2)c2cc3c(cc2C1)OCO3`, the figure is 110%; as for `c1ccc2c(CN3CCNCC3)cccc2c1`, 96%; as for `CSCC[C@@H](NC(=O)[C@@H](Cc1ccccc1)NC(=O)CNC(=O)CNC(=O)[C@@H](N)Cc1ccc(O)cc1)C(=O)O`, 125%.
For the molecule `COC(=O)[C@@H](N)CCCN=C(N)N[N+](=O)[O-]`, the “viability (% of control)” value is 125%.
For `CCOC(=O)c1c(C(C#N)=CN)c2ccc(Cl)c(Cl)c2n1C`, the “viability (% of control)” value is 95.2%.
Same read-out and setting: then `CC(C)(C)[C@]1(O)C[C@@H]2OC(=O)C[C@@]23C(=O)O[C@@H]2OC(=O)[C@H](O)C213` (stereo not given in full), with 113%.
Turning to `O=c1[nH]c2ccc(Cl)cc2c(N[C@@H]2CN3CCC2CC3)c1-c1nc2ccccc2[nH]1`, the Potency is 0.0372 µM (active).
For the molecule `NC1=NC(=O)N2CC12` (stereo not given), the Potency is 9.35 µM (active).
The same measure, in the same setting: then `COc1ccc(N(C(=O)Oc2c(C)cccc2C)c2ccnc(Nc3ccc(N4CCN(C)CC4)cc3)n2)c(OC)c1`, with 0.332 µM (active).
As for `CC(=Cc1csc(C)n1)[C@@H]1C[C@H]2O[C@]2(C)CCC[C@H](C)[C@@H](O)[C@@H](C)C(=O)C(C)(C)[C@@H](O)CC(=O)O1`, the “viability (% of control)” value is 36.2%.
Still for that read-out and setting: as for `CC(N[C@H]1C[C@H]1c1ccccc1)c1ccc2c(c1)OCCO2` (stereo not given in full), the figure is 106%.
Turning to `CN(C)[C@@H]1C(=O)C(C(N)=O)=C(O)[C@@]2(O)C(=O)C3=C(O)c4c(O)cccc4[C@@](C)(O)[C@H]3[C@H](O)[C@@H]12`, the Potency is 5.9 µM (active).
Regarding `O=C1CCC[C@@H]2[C@H]3CCCN4CCC[C@@H](CN12)[C@@H]34`, the “viability (% of control)” value was 98.8%.
Consider `COc1cc([C@@H]2c3cc4c(cc3[C@@H](O)C3COC(=O)C32)OCO4)cc(OC)c1O` (stereo not given in full), for which the Potency was 0.0148 µM (active).
As to `CC(C)[C@]12O[C@@H]1[C@@H]1O[C@]13[C@]1(O[C@H]1C[C@@H]1C4=C(CC[C@@]13C)C(=O)OC4)[C@H]2O`, the “viability (% of control)” value is 1.72%.
On the same count and under the same terms, as for `C[C@H]1CCCC=CC2C[C@H](O)C[C@@H]2[C@H](O)C=CC(=O)O1` (stereo not given in full), the figure is 4.03%; as for `NC1CC1c1ccccc1` (stereo not given), 104%.
Regarding `CCCCCC[C@H]1C(=O)O[C@H](C)[C@H](NC(=O)c2cccc(NC=O)c2O)C(=O)O[C@@H](C)[C@@H]1OC(=O)CC(C)C`, the Potency was 0.105 µM (active).
Consider `CCN1C[C@]2(OC(=O)c3ccccc3NC(C)=O)CC[C@H](OC)[C@@]34[C@H]5CC6[C@@H](OC)C[C@](O)(C(C[C@@H]23)[C@@H]14)[C@@]5(O)[C@@H]6OC`, for which the “viability (% of control)” value is 107%.
Consider `CCOP(=O)(OCC)C(C)NC(=O)N(CCCl)N=O` (stereo not given), for which the “viability (% of control)” value was 106%.
In the case of `O=S(=O)(F)Cc1ccccc1`, the Potency is 0.743 µM (active).
For the molecule `C#CC1(O)CCC2C3CCC4=CC(=O)CCC4(C)C3CCC21C` (stereo not given), the “viability (% of control)” value is 96.8%.
Turning to `O=S(=O)(CC1CS1)c1ccc(Oc2ccccc2)cc1` (stereo not given), the Potency is 13.2 µM (active).
As for `c1cc2c(cc1[C@H]1OC[C@H]3[C@H]1CO[C@H]3c1ccc3c(c1)OCO3)OCO2`, the Potency is 26.4 µM (active).
Turning to `CC(=Cc1csc(C)n1)[C@@H]1C[C@H]2O[C@@H]2CCC[C@H](C)[C@@H](O)[C@@H](C)C(=O)C(C)(C)[C@@H](O)CC(=O)O1`, the “viability (% of control)” value was 31.7%.
